# In PubChem BioAssay:
# The source made the active and inactive calls. Unless noted, no rule for the calls is given here.
# Key:
# [1] = system: Wnt5a (protein binding on small-molecule microarray); assay: small molecules binding Wnt5a protein – biophysical, small-molecule microarray, 635/667 nm fluorescence, primary screen (AID 1142); conditions: 635 nm fluorescence, higher = more signal;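 also: fluorescence read at 667 nm with signal to noise per printed feature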
# [2] = ATP-based viability of Huh7 replicon cells – cell-based, CellTiter-Glo luminescence, basal, 48 h, cytotoxicity control for HCV replication inhibitor project, primary screen (AID 1143); conditions: higher = more signal, called active from +8 up or from −8 down;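 also: Huh7 hepatoma cells carrying a hepatitis C replication reporter with no stimulus; test concentration not given here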
# [3] = Pseudomonas biofilm growth suppression – PAO1 strain, BacTiter-Glo luminescence, LB-PBS, primary screen (AID 1144); conditions: P. aeruginosa PAO1 biofilm, 12 h, higher = more signal
# [4] = basal CRE-LacZ reporter activity in PC12 – cell-based, unstimulated, primary screen (AID 1145); conditions: no forskolin, luminescence, 4.5 h, higher = more signal, called active from +8 up or from −8 down
# [5] = forskolin-driven CRE-LacZ activity in PC12 – cell-based, CRE-LacZ reporter, forskolin-stimulated, primary screen (AID 1146); conditions: luminescence, 4.5 h, higher = more signal, called active from +8 up or from −8 down;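 also: PC12 cells with 6xCRE LacZ reporter stimulated by forskolin 10 µM; beta-galactosidase reporter signal reflecting CREB driven transcription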
# [6] = biological target: Streptavidin (Streptomyces avidinii) (UniProt P22629); assay: compounds binding control protein streptavidin – biophysical, small-molecule microarray, 635/667 nm fluorescence, artefact control for SMM compound annotation, primary screen (AID 1147); conditions: higher = more signal;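 also: signal reflects streptavidin binding to arrayed compounds as a control protein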
# [7] = probe aInhba binding on compound microarray – biochemical, small-molecule microarray, 635/667 nm fluorescence, primary screen (AID 1148); conditions: higher = more signal;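 also: score merges 667nm spot fluorescence with signal-to-noise for antibody binding to printed compounds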
# Torsin-1A (Homo sapiens) [8] = biological target: Torsin-1A (Homo sapiens) (UniProt O14656); assay: TOR1A wild-type binding on microarray – cell lysate, small-molecule microarray, lysate, 635/667 nm, primary screen (AID 1149); conditions: COS7 hTOR1A-WT lysate, 635 nm fluorescence, higher = more signal
# Torsin-1A (Homo sapiens) [9] = biological target: Torsin-1A (Homo sapiens) (UniProt O14656); assay: torsin A mutant lysate binding on microarrays – cell lysate, small-molecule microarray, COS7 lysate, 635/667 nm fluorescence, primary screen (AID 1150); conditions: COS7 hTOR1A mutant lysate, 635 nm fluorescence, higher = more signal;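 also: score pools 667 nm emission and signal to noise measuring lysate protein binding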
# [10] = system: Sonic hedgehog protein (Shh); assay: Sonic hedgehog microarray binding compounds – biochemical, small-molecule microarray, 635/667 nm fluorescence, primary screen (AID 1151); conditions: 635 nm fluorescence, higher = more signal;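 also: Shh protein binding to compounds spotted on small-molecule microarray slides; score combines spot fluorescence intensity with signal-to-noise across triplicate slides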
# [11] = optical density shifts of acrAB sulA E. coli – strain DRC41, OD650, 48 h, E. coli filamentation inducer project, primary screen (AID 1152); conditions: higher = more signal, called active from +8 up or from −8 down;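 also: E. coli MC1000 strain DRC41 lacking acrAB efflux pump and sulA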
# [12] = probe aLefty1 binding on compound microarray – biochemical, small-molecule microarray, 635/667 nm fluorescence, primary screen (AID 1153); conditions: higher = more signal;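 also: score merges spot fluorescence with signal-to-noise ratio from the scanned slide images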
# [13] = plasmodial surface anion channel blockers, osmotic lysis – cell-based, P. falciparum Indochina, OD700, 1 h, primary screen (AID 1154); conditions: P. falciparum Indochina infected RBC osmotic lysis, higher = more signal, called active from +8 up or from −8 down
# [14] = plasmodial surface anion channel blockers, osmotic lysis – cell-based, P. falciparum Indochina, OD700, 2 h, primary screen (AID 1155);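 also: lysis reports solute entry through the parasite surface anion channel PSAC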; conditions: P. falciparum Indochina infected erythrocytes, higher = more signal, called active from +8 up or from −8 down
# [15] = changes in parasitized red cell lysis, either direction – P. falciparum Indochina, OD700, 3 h, PSAC antagonist project, primary screen (AID 1156); conditions: P. falciparum-infected erythrocytes, osmotic lysis, higher = more signal, called active from +8 up or from −8 down
# [16] = plasmodial surface anion channel blockers, osmotic lysis – cell-based, P. falciparum Indochina, OD700, 18 h, primary screen (AID 1157); conditions: P. falciparum Indochina infected erythrocytes, osmotic lysis OD700, 18 h; higher = more signal, called active from +8 up or from −8 down
# [17] = S6 kinase pathway phospho-S6 level changes – cell-based, A549, cytoblot, luminescence, serum-stimulated, primary screen (AID 1158); conditions: 5 h, higher = more signal;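 also: serum-stimulated A549 lung adenocarcinoma cells; signal is phosphorylated S6 detected by cytoblot immunostaining with HRP secondary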
# [18] = biological target: NADPH oxidase 2 (Homo sapiens) (UniProt P04839); assay: compounds shifting NOX2 Amplex Red fluorescence – cell-based, HEK293-NOX2, PMA-stimulated, NOX inhibitor project, primary screen (AID 1159); conditions: 45 min, higher = more signal, called active from +8 up or from −8 down; also: test concentration not given here
# [19] = biological target: NADPH oxidase 4 (Homo sapiens) (UniProt Q9NPH5); assay: compounds shifting NOX4 Amplex Red fluorescence – cell-based, HEK293-NOX4, tetracycline-induced, NOX inhibitor project, primary screen (AID 1160); conditions: HEK293-NOX4, Amplex Red H2O2 fluorescence, 45 min; higher = more signal, called active from +8 up or from −8 down
# [20] = biological target: NADPH oxidase 5 (Homo sapiens) (UniProt Q96PH1); assay: compounds shifting NOX5 Amplex Red fluorescence – cell-based, HEK293-NOX5, NOX inhibitor project, primary screen (AID 1161); conditions: HEK293-NOX5, ionomycin, 45 min, higher = more signal
# Sequence of NADPH oxidase 5 (Homo sapiens) (Q96PH1 whole entry, looked up): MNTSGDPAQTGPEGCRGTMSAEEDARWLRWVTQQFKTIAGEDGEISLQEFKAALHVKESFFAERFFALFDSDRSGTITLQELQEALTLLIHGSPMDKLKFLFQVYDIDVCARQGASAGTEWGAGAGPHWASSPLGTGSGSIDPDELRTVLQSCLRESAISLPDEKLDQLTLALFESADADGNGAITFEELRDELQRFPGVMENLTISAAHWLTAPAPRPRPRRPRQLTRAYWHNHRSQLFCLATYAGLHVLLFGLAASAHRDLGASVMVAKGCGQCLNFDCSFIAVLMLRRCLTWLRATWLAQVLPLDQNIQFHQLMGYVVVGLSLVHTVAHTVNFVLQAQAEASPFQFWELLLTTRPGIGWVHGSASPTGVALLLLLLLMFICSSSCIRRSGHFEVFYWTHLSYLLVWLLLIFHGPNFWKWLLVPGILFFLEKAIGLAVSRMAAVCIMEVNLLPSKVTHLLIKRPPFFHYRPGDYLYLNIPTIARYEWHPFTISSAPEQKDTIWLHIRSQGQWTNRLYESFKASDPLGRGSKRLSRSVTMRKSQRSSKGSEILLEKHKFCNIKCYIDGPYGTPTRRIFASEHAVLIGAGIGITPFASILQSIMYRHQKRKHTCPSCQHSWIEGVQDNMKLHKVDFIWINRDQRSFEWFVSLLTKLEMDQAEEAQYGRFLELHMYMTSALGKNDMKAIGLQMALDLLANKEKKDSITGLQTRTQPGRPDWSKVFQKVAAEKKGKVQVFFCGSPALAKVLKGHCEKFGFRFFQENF
# Sequence of NADPH oxidase 2 (Homo sapiens) (P04839 whole entry, looked up): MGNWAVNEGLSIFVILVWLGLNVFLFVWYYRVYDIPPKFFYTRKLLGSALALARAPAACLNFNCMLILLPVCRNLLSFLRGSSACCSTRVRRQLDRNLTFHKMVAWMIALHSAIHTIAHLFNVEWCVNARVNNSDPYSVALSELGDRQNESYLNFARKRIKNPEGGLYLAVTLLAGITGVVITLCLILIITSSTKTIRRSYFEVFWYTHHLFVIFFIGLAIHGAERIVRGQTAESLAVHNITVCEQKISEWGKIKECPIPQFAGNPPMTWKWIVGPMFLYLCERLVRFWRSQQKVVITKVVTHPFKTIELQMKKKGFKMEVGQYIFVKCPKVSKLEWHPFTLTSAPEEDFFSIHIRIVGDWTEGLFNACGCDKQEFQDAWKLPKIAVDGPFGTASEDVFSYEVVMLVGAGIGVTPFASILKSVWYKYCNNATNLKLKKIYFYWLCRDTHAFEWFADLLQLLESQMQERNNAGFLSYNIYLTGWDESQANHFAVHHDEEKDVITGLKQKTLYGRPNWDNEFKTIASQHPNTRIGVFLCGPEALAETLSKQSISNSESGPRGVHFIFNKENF
# Sequence of Torsin-1A (Homo sapiens) (O14656 whole entry, looked up): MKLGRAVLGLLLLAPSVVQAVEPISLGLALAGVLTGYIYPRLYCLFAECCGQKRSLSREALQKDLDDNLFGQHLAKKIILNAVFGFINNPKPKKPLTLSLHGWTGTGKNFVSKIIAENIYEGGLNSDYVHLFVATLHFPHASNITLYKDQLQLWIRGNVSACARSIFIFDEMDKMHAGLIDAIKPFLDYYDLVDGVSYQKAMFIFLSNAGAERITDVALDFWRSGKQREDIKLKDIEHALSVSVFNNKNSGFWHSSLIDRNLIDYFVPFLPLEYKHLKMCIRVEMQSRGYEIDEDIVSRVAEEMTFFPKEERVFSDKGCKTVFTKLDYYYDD
# Sequence of NADPH oxidase 4 (Homo sapiens) (Q9NPH5 whole entry, looked up): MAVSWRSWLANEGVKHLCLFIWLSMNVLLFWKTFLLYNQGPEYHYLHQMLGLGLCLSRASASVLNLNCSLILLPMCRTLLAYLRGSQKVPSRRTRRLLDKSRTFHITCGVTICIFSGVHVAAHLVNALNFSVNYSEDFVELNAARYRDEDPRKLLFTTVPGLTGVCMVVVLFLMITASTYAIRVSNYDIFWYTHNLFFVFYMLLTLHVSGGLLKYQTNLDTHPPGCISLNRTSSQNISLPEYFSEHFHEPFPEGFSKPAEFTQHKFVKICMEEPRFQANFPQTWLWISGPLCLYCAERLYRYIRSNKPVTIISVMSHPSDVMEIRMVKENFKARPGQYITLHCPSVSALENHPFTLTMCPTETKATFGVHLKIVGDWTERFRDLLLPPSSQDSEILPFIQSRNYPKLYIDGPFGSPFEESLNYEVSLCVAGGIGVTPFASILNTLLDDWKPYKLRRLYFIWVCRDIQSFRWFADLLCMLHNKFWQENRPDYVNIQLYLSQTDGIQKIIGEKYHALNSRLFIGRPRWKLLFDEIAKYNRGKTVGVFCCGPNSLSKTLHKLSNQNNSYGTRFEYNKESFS
# Sequence of Streptavidin (Streptomyces avidinii) (P22629 whole entry, looked up): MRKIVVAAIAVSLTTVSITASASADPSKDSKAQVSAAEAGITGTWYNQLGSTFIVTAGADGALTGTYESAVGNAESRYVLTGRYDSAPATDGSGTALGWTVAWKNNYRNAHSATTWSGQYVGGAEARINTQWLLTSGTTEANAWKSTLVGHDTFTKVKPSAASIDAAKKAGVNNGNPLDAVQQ
SMILES,composite z-score [1],z-score [2],z-score [3],z-score [4],z-score [5],composite z-score [6],composite z-score [7],composite z-score (Torsin-1A (Homo sapiens) [8]),composite z-score (Torsin-1A (Homo sapiens) [9]),composite z-score [10],z-score [11],composite z-score [12],z-score [13],z-score [14],z-score [15],z-score [16],z-score [17],z-score [18],z-score [19],z-score [20]
COC(=O)[C@@]1(Cc2ccccc2)[C@H]2c3cc(C(=O)N4CCCC4)n(Cc4ccccc4)c3C[C@H]2CN1C(=O)c1ccccc1,0.651,-3.2 (inactive),-0.402 (inactive),1.74 (inactive),-0.0064 (inactive),0.589,0.53,-0.112,-0.0741,-0.606,-1.83 (inactive),0.128,3.6 (inactive),0.945 (inactive),0.365 (inactive),1.03 (inactive),-0.276,-0.218 (inactive),-0.0718 (inactive),-1.23
COCCCNC(=O)[C@@]1(C)c2ccccc2C(=O)N(c2ccc(C)cn2)[C@H]1c1ccc(CO)cc1,-0.259,0.616 (inactive),-0.252 (inactive),0.0279 (inactive),0.208 (inactive),-1.4,-0.202,0.152,-1.17,-0.0308,-0.0018 (inactive),-0.341,0.833 (inactive),-0.186 (inactive),0.0037 (inactive),-0.211 (inactive),-0.161,-1.02 (inactive),-0.261 (inactive),-1.7
CCCC=C(CCC)[C@@H](NC(=O)Cc1ccccc1)c1ccc(C(=O)OC)cc1,0.372,-2.2 (inactive),0.354 (inactive),0.0041 (inactive),0.545 (inactive),1.68,0.376,-0.0377,-0.414,-0.284,-1.45 (inactive),1.47,1.19 (inactive),0.194 (inactive),-0.0448 (inactive),0.25 (inactive),-0.504,-0.458 (inactive),0.261 (inactive),1.89
O=C1OCC=C[C@H]2OC34C=CCN(CCN5CCOCC5)C(=O)[C@H]3N(CCCCCO)C(=O)[C@@H]4[C@@H]12 (stereo not given in full),-0.304,0.0976 (inactive),0.0824 (inactive),2.22 (inactive),-0.555 (inactive),0.257,-0.128,-0.419,0.11,0.175,-0.457 (inactive),-0.045,1.69 (inactive),0.526 (inactive),1.5 (inactive),0.0882 (inactive),2.31,0.922 (inactive),0.379 (inactive),2.1
CN(C)C(=O)[C@@]1(CCC(=O)OC(C)(C)C)COC(c2ccc(OCCCO)cc2)=N1,0.0507,-0.196 (inactive),-0.478 (inactive),-0.277 (inactive),0.855 (inactive),-0.354,0.174,0.445,1.45,-0.942,0.752 (inactive),0.3,9.27 (active),0.536 (inactive),-0.674 (inactive),0.198 (inactive),-0.449,-0.0773 (inactive),0.829 (inactive),0.655
C=CCOC(=O)[C@@H]1[C@H]2C(=O)O[C@H](c3ccccc3)[C@H](c3ccccc3)N2[C@H](c2ccc(OCCOC(=O)[C@@H]3C[C@@H]4C(=O)N5CCC[C@H]5C(=O)N4[C@@H]3c3cccc(OCCO)c3)cc2)[C@@]12C(=O)Nc1ccc(I)cc12,0.667,-1.77 (inactive),-0.49 (inactive),-1.2 (inactive),-0.725 (inactive),0.161,-0.0221,0.85,0.623,2.01,0.745 (inactive),-0.462,3.47 (inactive),1.87 (inactive),3.63 (inactive),0.938 (inactive),0.198,1.82 (inactive),1.64 (inactive),1.73
COc1ccc(CCNC(=O)[C@@H]2c3ccccc3C(=O)N(Cc3ccccc3)[C@H]2c2ccc(CO)cc2)cc1,-0.039,-2.05 (inactive),-1.57 (inactive),0.971 (inactive),-1.15 (inactive),0.0585,-0.0195,-0.447,0.954,0.832,1.81 (inactive),0.436,3.59 (inactive),-0.275 (inactive),0.504 (inactive),-0.508 (inactive),1.89,-6.18 (inactive),-0.909 (inactive),-4.52
C=CC[C@@]1(C(=O)NCCN2CCOCC2)N=C(c2ccc(OCCCO)cc2)O[C@@H]1c1ccccc1,1.32,-0.914 (inactive),-0.299 (inactive),0.54 (inactive),-0.0392 (inactive),0.803,0.328,1.24,0.94,2.1,-0.302 (inactive),0.562,18.7 (active),3.03 (inactive),1.55 (inactive),0.863 (inactive),-0.501,0.48 (inactive),0.62 (inactive),-0.092
C=C(CCCC)/C(=C/C[C@@H](OC(=O)c1ccncc1)c1ccccc1OCCO)c1cc(C(=O)OC)ccc1OC,0.106,-2.02 (inactive),0.0648 (inactive),15.6 (active),0.383 (inactive),-0.36,-0.0047,0.622,1.1,1.4,0.504 (inactive),0.282,28 (active),17.5 (active),3.94 (inactive),2.07 (inactive),0.761,1.08 (inactive),-0.25 (inactive),-1.62
